Experimental data taken from the supplement of paper PMC11417369.
Over roughly 25,000 sequences, “ln(normalized median fluorescence intensity)” has its median near 9.3; the highest 2% begin near 10. The sample holds the highest values, similar sequences and a random draw of the others, so the mix is not that of the screen.

These sequences were tested on PF3D7_0420300 AP2 domain 1 (GST-tagged) (assay: gcPBM binding intensity (ln(normalized median fluorescence intensity)); higher = stronger DNA binding).
Method in brief: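 An Agilent 4 × 180k array carrying primer-extended double-stranded 36-bp intergenic genomic probes and negative controls received GST-tagged P. falciparum DNA-binding domains expressed in E. coli, about 25 μg on average, for 1 h. The binding buffer contained 1× PBS, 1% milk, 0.2 mg/ml BSA, 0.5% salmon testes DNA and 0.03% Triton X-100. Binding intensity is the top Masliner-normalised natural-log median intensity across replicate spots of either probe orientation, read after Alexa488 anti-GST antibody staining and a 488 nm scan.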

Sequence | gcPBM binding intensity (ln)
AAAACACTTATGGATTGTACAATAAAAATTATATTA [XGTACX_site7042] | 9.26
CAACAAAAGAAACACACACACACAAACACAAAAAAA [CACACA_site3389] | 10
TTTATAAAAATATACACACATACAAATATGCATATA [CACACA_site712] | 9.44
TATATTTATTTATATACACACACTTGTATAAAAAAT [CACACA_site2036] | 9.4
ATTTGGCATGGACACACACACACACCGACAGACATA [CACACA_site4491] | 10.2
ATAAAATTTATATAAGCACACAAATATATATTTATA [CACACA_site9083] | 9.29
AAAAAAAAAAAACACACACACAATAGTATATAAATC [CACACA_site956] | 10.3
AAAAAAAACAGACACACACACATAAATATAAATAAA [CACACA_site6214] | 9.96
AGTATACATATATATACACACACATATATATATATA [CACACA_site7883] | 9.61
GAAATAGAGAGACACACACACATATATTTATGTATT [CACACA_site7794] | 9.93
AAAAAAAAAAGACACACACACAAATACAAATACATA [CACACA_site6334] | 10
TAAACACCCATATAAACACACATACATACATACATA [CACACA_site5383] | 9.7
AAAAAAAAAAAAAACACACACACACCCATAAATATA [CACACA_site151] | 9.88
CAAAAAATTCAACACACACACACACCGATAAATAAA [CACACA_site8330] | 10.2
GGTGGTGGTGGGTGGGTGCTTCTATTATTATATTAT [GTGCAC_site9391] | 10.7
TATTAATACAGACACACACACACACTAATTAAAATA [CACACA_site7967] | 10.1
TGTAATAATCTTCATTTCTTTTTTTTTTTTTTTTGT [CACACA_negctrl_site1388] | 8.96
GGGAAATATTGAAACACACACGAACGCACGTATTTC [CACACA_site6258] | 9.54
TATTATTCTACTATTATATTCTATATTATTTATAGT [CACACA_negctrl_site499] | 9.37
TATATATTGCCCTTCACACACACACCCATATATATA [CACACA_site2493] | 10.2

Sequence | gcPBM binding intensity (ln)
TAATTATGCCAACACACACACACACCCAACTAAAAA [CACACA_site8823] | 10.2
CACATATAAATATTAACACACATAATGAGTTATATA [CACACA_site7316] | 9.33
TATATATAAATAAACACACACAAATATAATAAAAAA [CACACA_site3526] | 10.1
ATTCATTCATATGTTACACACACACGCCCACATAAA [CACACA_site7513] | 10.3
ATAATATAAATATACACACACACATATATATATATA [CACACA_site2905] | 9.91
AACTTGTATATATACACACACACACTATCTTTTTTT [CACACA_site8601] | 10.2
GATGTGTAAATAAGGATATATAACAATCAACAAAAC [XGTACX_negctrl_site494] | 9.72
CAATATAAAAAACACACGCACACAAAAAAAAAAAAA [CACACA_site3521] | 9.79
AAAAGAGAAATGGGCACACACACACCGATTATATAT [CACACA_site4942] | 10.2
TTATTATAAATGTTTTGTACGTACATCCGAAAATAA [XGTACX_site2175] | 9.05
TTCATTCAAATTAACGTGCACATTATTAGTAAAAAC | 9.08
TTTAATCATATGTTATATAATAAGCCCCCCCCCCAA [CACACA_negctrl_site486] | 10.4
TATATATTAAAACACACACACATATATATATATATA [CACACA_site3787] | 9.67
CATACAGACGAACACACACACATATAAATATAAATA [CACACA_site6443] | 9.91
AAAAAACACGGACACACACACATATACATACATACA [CACACA_site5470] | 10.1
TATATATATATACCTTGTACTTACATTCGCATATAA [XGTACX_site2466] | 9.32
AAAAAAAAAAAAAACACACACACACGCACATATACA [CACACA_site7288] | 10.2
TAACAAAATGTAAATAAACACACATATATATATATA [CACACA_site8352] | 9.37
TTTTATAAATCTAAACGTATCTAAATGAATAATTAA [GTGCAC_negctrl_site44] | 8.84
CATATACACGAACACACACACACACGCACAAAAAAA [CACACA_site6376] | 10.2

Sequence | gcPBM binding intensity (ln)
CAAATACATAGACACACACACATATACATATTTATA [CACACA_site7610] | 10
TACAAACACCCATATACACACAAAAAAAAAATAAAA [CACACA_site5421] | 9.55
AAATAAAACAGACACACACACACATACACAAAAAAA [CACACA_site7753] | 10.2
CAACAATTTCGTCATACACACATTCAGAATATAGAT [CACACA_site7166] | 9.68
TAATTTTTATTCAAGAGTACACAAAAGATAACTAAA [XGTACX_site4060] | 9.14
ATGTGATGTTATATATGTACTTATTTTTTAATAAGG [XGTACX_site1786] | 9.25
TTAAACTTGAGACACACACACACACGGATATAAAAA [CACACA_site6495] | 10.2
TATTATCTCTTATGAACACACATTTTTATTTTCAAA [CACACA_site3353] | 9.31
TATAAAAGGAAACACACACACATATATATATATATA [CACACA_site939] | 9.74
ACCATATAAATAAACACACACACACGGATATAAATA [CACACA_site7157] | 10.1
ATTCTACACCCACATACACACATATATATATATATA [CACACA_site3426] | 9.84
TATTTTATAATTTACCGTACATTAATTGTATTATTA [XGTACX_site5722] | 9.33
AAGGGAAAATAATAAAAGAAAAAGAAAAAAAAAAAA [CACACA_negctrl_site1518] | 9.21
AAAATATAATATAATGCACACATAAACAAAAAAAAA [CACACA_site8161] | 9.78
TAAAAAGGAAGACACACACACACATATATAAATATA [CACACA_site7657] | 10.2
CAAATATATATTTTCTGTACAAATACAATTAATACT [XGTACX_site2694] | 9.13
TTACATTATATACATACACACCCACCCACAAAAAAA [CACACA_site8187] | 10.1
GTTAATATTTTTGGGGGTACTTAAAAAAAAAAAAAA [XGTACX_site1477] | 9.22
AATGGAAAAATAGGCACACACACATATATACATATA [CACACA_site1298] | 10.2
